Drawing on PubChem BioAssay AID463173 (ICCB-Longwood Screening Facility, Harvard Medical School, 2010), this text covers survival for 58 compounds.

About 4,300 (8.3%) of roughly 52,000 compounds were called active. The sample holds actives, similar compounds and a random draw of the others, so the mix is not that of the screen. No stated cut-off is given here; in the data, active means survival mostly below about 52% (no sharp cut-off); inactive means mostly above about 56%.

The assay deals with DeltatarO mutant. In words: growth inhibition of S. aureus wild type versus tarO mutant, primary screen, teichoic acid synthesis inhibitors, RN4220, OD600 (AID 463173). Particulars: OD600, 18 h, active compounds read low, screened at 18.75 µg/mL (by protocol).
In the case of `CC(C)Oc1ccc(CNC(=O)c2cc3cccc4c3n2CC(C)S4)cc1` (stereo not drawn), the survival is 91% (inactive). The same measure for `O=C(CN1CCN(c2ccccn2)CC1)N(c1ccccc1)c1ccc2ccccc2c1`: 59% (inactive); for `CCCC(CCC)C(=O)Nc1nnc2n1CCS2`: 82% (inactive); for `COc1ccc2oc(-c3cccc(NC(=O)c4sc5c([N+](=O)[O-])cccc5c4Cl)c3)nc2c1`: 77% (inactive). The same measure for `Cc1ccc(-c2nc3sccn3c2Nc2ccc(C)c(C)c2)cc1`: 36% (active); for `Cc1cccc(-c2nc(CSCC(=O)N3CCN(c4ccccc4)CC3)c(C)o2)c1`: 17% (active); for `CS(=O)(=O)N1CCC(n2c(C(F)(F)F)nc3cccnc32)CC1`: 47% (active). As to `Cc1cnn(Cc2ccccc2)c1N`, the survival was 98% (inactive). Next, `COCCNC(=O)c1cc2n(n1)CCCN(Cc1ccc(C)cc1)C2=O`: 78% (inactive).

In the case of `COc1ccc(Cl)cc1NC(=O)c1cc2c(s1)-c1ccccc1OC2`, the survival is 74% (inactive). The same measure for `CCOc1ccccc1NC(=O)c1c(NC(=O)c2cccc(C)c2)sc2c1CCCC2`: 76% (inactive); for `O=C(CCCn1c(=O)c2cccn2c2ccccc21)NCc1ccccc1Br`: 43% (active); for `CCCCC1CCC(CCCC(C)CCC(=O)O)CC1` (stereo not drawn): -4% (active). For the compound `CCOc1ccc(C(=O)Nc2cc(-c3nc4cc(OC)ccc4o3)ccc2C)cc1[N+](=O)[O-]`, the survival was 62% (inactive). The same measure for `O=C(NC1=NCCS1)c1ccccc1`: 101% (inactive); for `C#CCOc1ccc(C2C3=C(CCCC3=O)N(CCC(=O)O)C3=C2C(=O)CCC3)cc1`: 70% (inactive); for `COc1ccc(C(=O)c2sc3nc(-c4ccc(F)cc4)ccc3c2N)cc1`: 81% (inactive). Next, `CCOc1ccccc1N1CC(c2nc3ccccc3n2CCCOc2ccc(OC)cc2)CC1=O` (stereo not drawn): 78% (inactive). Next, `CCOc1ccc(Cc2nc(C)c(CC(N)=O)c(=O)[nH]2)cc1`: 71% (inactive). As to `CCOc1ccc(C2C(C(N)=O)=C(C)Nc3nc(-c4ccc(OC)cc4)nn32)cc1` (stereo not drawn), the survival is 87% (inactive). Consider `CCc1cccc(C)c1NC(=O)CN1CCN(Cc2ccccc2Cl)S1(=O)=O`, for which the survival is 126% (inactive).

Consider `CN1C(C(=O)Nc2ccc(OC(F)(F)F)cc2)=CC(c2cccs2)=NS1(=O)=O`, for which the survival is 31% (active). Turning to `CCN(CC)S(=O)(=O)c1cc(-c2ccc(=O)n(C(C)C(=O)Nc3cccc(C#N)c3)n2)ccc1C` (stereo not drawn), the survival is 56% (inactive). Next, `CCCCNS(=O)(=O)c1ccc(N2CCCCS2(=O)=O)cc1`: 66% (inactive). The same measure for `CCC(C(=O)Nc1ccc(C(=O)OC)cc1)n1c(=O)c(-c2ccccc2NC(C)=O)nc2ccccc21` (stereo not drawn): 94% (inactive).

`CC1CCN(S(=O)(=O)c2ccc3c(c2)N(CC(=O)O)C(=O)CO3)CC1`: the survival was 94% (inactive). Next, `COc1ccc(NC(=O)c2oc3ccccc3c2NC(=O)C23CC4CC(CC(C4)C2)C3)c(OC)c1`: 67% (inactive); `COc1ccc(OC)c(Nc2ncc3c(n2)CCN(Cc2cc(OC)c(OC)c(OC)c2)C3)c1`: 81% (inactive).

As to `COC(=O)c1ccc(NC(=O)CC2C(=O)N(c3ccc(Cl)cc3)C(=O)N2Cc2cccs2)cc1` (stereo not drawn), the survival is 102% (inactive).

For `Nc1nnc(CC(=O)N2CCCC2)s1`, the survival is 99% (inactive). The same measure for `Cc1cc(-c2nc3ncccc3o2)ccc1NC(=O)c1ccccc1Br`: 27% (active); for `O=C(CC1COc2ccccc2O1)NCCc1ccccc1` (stereo not drawn): 87% (inactive); for `Cc1ccc2oc(C(=O)Nc3cccc(Cl)c3)cc(=O)c2c1`: 92% (inactive).

In the case of `O=C(c1ccco1)n1nc(-c2ccc(Cl)cc2)nc1NCc1ccc(F)cc1`, the survival is 80% (inactive). Next, `CCOC(=O)c1[nH]c2ccccc2c1NC(=O)c1ccc(OC)c(OC)c1`: 131% (inactive); `O=C(NCc1ccccc1)c1ccc2c(c1)CCN2S(=O)(=O)c1ccc(Cl)cc1`: 73% (inactive). The same measure for `N#Cc1nc(-c2ccc(COc3ccc(Cl)cc3)o2)oc1N1CCCCC1`: 49% (inactive). The same measure for `Cc1nc2c3ccccc3nc(NNC(=O)CCC(=O)N3CCN(c4cccc(C(F)(F)F)c4)CC3)n2n1`: 57% (inactive). In the case of `Cc1ccc(C)c(NC(=O)c2cc(S(=O)(=O)NCCC3=CCCCC3)ccc2F)c1`, the survival is 52% (active). Take `COc1ccc(OCC(=O)NCCS(=O)(=O)N2CCN(c3cccc(Cl)c3)CC2)cc1`: the survival was 85% (inactive). As for `CCOc1ccccc1CNS(=O)(=O)c1ccc(-c2coc(C)n2)cc1`, the survival was 94% (inactive). With `COc1cccc(C(=O)Nc2ccc3nc(SCc4ccc(C)cc4)sc3c2)c1`, the survival was 64% (inactive). Next, `COc1cc(NC(=O)c2cc(Cl)ccc2Cl)ccc1NC(=O)c1cc2ccccc2o1`: 55% (inactive); `C=CCc1ccc(OCc2ccc(C(=O)Nc3ccc(NC(C)=O)cc3)o2)c(OC)c1`: 121% (inactive); `CCc1nn(CC(=O)NCCC(C)C)c(=O)c2cc3occc3n12`: 125% (inactive). The same measure for `COc1cccc(CNC(=O)CN2C(=O)N(c3ccc(C)cc3C)S(=O)(=O)c3ccccc32)c1OC`: 65% (inactive); for `COc1ccc(CCNc2nc(-c3ccc(Cl)cc3)cc(C(F)(F)F)n2)cc1OC`: 8% (active). In the case of `COc1ccc(OC)c(CC2C(=O)Nc3ccc(Br)cc32)c1` (stereo not drawn), the survival was 72% (inactive).

On to `Cc1ccc(Sc2c(C)nn(C(=O)c3ccc(Br)cc3)c2C)cc1`, for which the survival is 16% (active).

Consider `CSc1ccc(CCNC(=O)c2ccc(-c3nc(COc4ccc(C)cc4)c(C)o3)cc2)cc1`, for which the survival was 82% (inactive). The same measure for `CCCCNC(=O)CCCn1c(=O)c2ccccc2n(Cc2cccc(Cl)c2)c1=O`: 100% (inactive); for `CCCCCCSc1nnc2c(n1)OC(C)Nc1ccc(Br)cc1-2` (stereo not drawn): 75% (inactive). The same measure for `O=S(=O)(c1ccccc1)N1CCCC(c2nc(-c3cccs3)no2)C1` (stereo not drawn): 67% (inactive); for `CC(=O)c1ccc(NC(=O)CCCc2nc(-c3cccc(C)c3)no2)cc1`: 69% (inactive); for `CCOc1ccc(NC(=O)CCc2c(C)nc3c4c(C)cc(C)nc4nn3c2C)cc1`: 125% (inactive). Next, `CCOc1ccc(-n2c(SCC(=O)Nc3cccc(Cl)c3)nc3c(oc4ccccc43)c2=O)cc1`: 58% (inactive); `CCCCN(CC)c1ncnc2c1sc1nc(N3CCOCC3)c3c(c12)CCCC3`: 35% (active); `CN(C(=O)CSc1nc2ccc(NC(=O)c3ccccc3F)cc2s1)c1ccccc1`: 103% (inactive).
